In the library only some 11% were active in any assay of this set; here they are far more common.
HCV inh = blocks hepatitis C virus | Huh7.5.1 HCVcc-Cre infection, luciferase reporter, 44 h | Potency, µM (series often up to 41.8 µM), for the others: at the highest dose activity change, negative = inhibition, actives largely listed as inhibitors | actives 3.4% (n = 340,000)
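A cell-based infection assay in which seeded cells (1,000 per well) receive test compound after 4 h, are inoculated with HCVcc-Cre at approximately 0.5 moi, and are incubated 44 h before luminescence detection.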
Pf growth 96h = P. falciparum growth inhibition at 96 hour, primary screen for plastid delayed-death inhibitors; P. falciparum luciferase reporter growth, 96 h; Potency, µM (doses to about 28.7 µM), for inactives: at the top dose activity change, negative = inhibition, usual class: inhibitors; actives 6.9% (n = 320,000)
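P. falciparum expressing integrated firefly luciferase grown in erythrocytes (2% hematocrit, 0.05% parasitemia final) with compounds for 96 hours at 37 C, 5% CO2. Growth inhibition read as loss of luminescence after adding luciferase detection reagent.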
Pf growth 48h = P. falciparum growth inhibition at 48 hours (one generation) | P. falciparum luciferase growth in erythrocytes, 48 h | actives 5.9% (n = 310,000) | Potency, µM (doses to about 28.7 µM), inactives show at the top dose activity change, negative = inhibition, hits mostly inhibitors
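Read-out is firefly luciferase luminescence from an integrated reporter in P. falciparum, so falling signal marks reduced parasite growth. Infected erythrocytes were at 2% hematocrit and 0.1% parasitemia (final) in Albumax-supplemented RPMI 1640.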
AMA1 RON2 block = disrupts binding of P. falciparum AMA1 to RON2; AlphaScreen AMA1-biotinylated RON2 peptide binding; Potency, µM (series often up to 58.2 µM), without a hit: top-dose activity change, negative = inhibition, usual class: inhibitors; actives 0.2% (n = 360,000);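 also: 0% = vehicle wells and -100% = peptide control; nearly all actives have a fitted effect of over 45% in size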
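AMA1 (3D7) with his tag at 25 nM final met compounds first, then biotinylated RON2 peptide at 25 nM; detection used donor plus acceptor beads, 10 µg/mL apiece, read by AlphaScreen after 30 min at room temperature.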
AmpC inh no detg = inhibitors of E. coli AmpC beta-lactamase without detergent; AmpC nitrocefin hydrolysis, absorbance 480 nm, 0.0001% Triton; Potency, µM (titrated, usually from 57.1 µM), inactives show at the highest dose activity change, negative = inhibition, hits mostly inhibitors; actives 0.52% (n = 330,000);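 also: plate controls were no compound for no effect and no enzyme for full effect; nearly all actives have a fitted effect of over 20% in size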
Target sequence (P00811 whole entry, looked up): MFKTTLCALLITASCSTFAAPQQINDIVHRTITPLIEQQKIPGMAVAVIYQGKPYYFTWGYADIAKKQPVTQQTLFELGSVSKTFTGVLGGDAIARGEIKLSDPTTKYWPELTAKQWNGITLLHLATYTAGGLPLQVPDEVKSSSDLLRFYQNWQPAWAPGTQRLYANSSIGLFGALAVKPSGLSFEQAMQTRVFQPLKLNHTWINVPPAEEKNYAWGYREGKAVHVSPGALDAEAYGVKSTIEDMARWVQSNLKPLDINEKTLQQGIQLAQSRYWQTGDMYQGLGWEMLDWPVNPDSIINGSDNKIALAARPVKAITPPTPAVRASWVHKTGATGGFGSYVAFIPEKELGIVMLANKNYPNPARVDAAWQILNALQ
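20 mM phosphate pH 7.0 + 0.01% (detergent screen) or 0.0001% Triton X-100; 5.3 nM AmpC reagent; cpd preinc 15 min RT; nitrocefin (800 uM stock) to start; A480 q20 s × 4 min; Activity was normalised to no-enzyme and no-compound control wells.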
AmpC inh detg = blocks E. coli AmpC beta-lactamase in detergent assay. P00811. AmpC hydrolysis of nitrocefin, absorbance 480 nm, 0.01% Triton. Potency, µM (top dose mostly 114 µM), without a hit: at the highest dose activity change, negative = inhibition, usual class: inhibitors. actives 0.041% (n = 370,000). AID 485294;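 also: 0% = no-compound wells and -100% = no-enzyme wells; nearly all actives have a fitted effect of over 25% in size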
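20 mM phosphate pH 7.0 + 0.01% (detergent screen) or 0.0001% Triton X-100; 5.3 nM AmpC reagent; cpd preinc 15 min RT; nitrocefin (800 uM stock) to start; A480 q20 s × 4 min; Activity was normalised to no-enzyme and no-compound control wells.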
Starred values were filed as active, the others as inactive; ? = inconclusive; · = no result shown; [ ] = another dose, or the depositor's remark. Calls follow the shape of the dose curve; as a rule, active = well fitted curve in the direction sought with a large enough effect; inconclusive = small, poorly fitted or top-dose-only effect, or another doubt; inactive = no such curve, though single readings can be large; an effect the other way counts as inactive or inconclusive. Unless noted, % is scaled to controls: 0 for no effect and ±100 for the full control effect; potency is read from the fitted curve at half-maximal effect.

SMILES | HCV inh | Pf growth 96h | Pf growth 48h | AMA1 RON2 block | AmpC inh no detg | AmpC inh detg
O=C(CN1C(=O)COc2ccc(S(=O)(=O)N3CCOCC3)cc21)N1CCN(c2cccc(C(F)(F)F)c2)CC1 | · | · | · | · | · | 1.4%
Cn1c(CCCCCN)nc2ccccc21 | 0.4% | 10.4µM* | ? | -6.4% | 16.2% | ?
COc1ccc(NC(=O)Nc2ccccc2OC)cc1 | -12.3% | · | 132.8% | 0.4% | -47.4% | -5.8%
CCCCC(=O)Nc1nnc(S(=O)(=O)N(CC)c2cc(C)cc(C)c2)s1 | · | · | · | · | · | 20.4%
CCOC(=O)c1c(C)[nH]c(C)c1S(=O)(=O)N1CCCC(C(=O)Nc2cc(C)ccc2C)C1 (configuration not stated) | · | · | · | · | · | -0.1%
COc1ccc(Cc2nc(-c3cccc(C)c3)no2)cc1 | -21.3% | 14.7µM* | · | 86.0% | -2.8% | -2.1%
COc1ccc(C(=O)CCC(=O)NCCc2c[nH]c3ccccc23)cc1OC | ? | ? | ? | -9.7% | 0.9% | 0.5%
CCOC(=O)CCNC(=O)N1CCN(S(=O)(=O)c2ccc3c(ccn3C)c2)CC1 | · | · | · | · | · | 0.1%
CCc1c(C)nc2nncn2c1Nc1cccc(C)c1 | · | · | · | · | · | 15.7%
COc1ccc(-c2noc(Cc3ccccc3OC)n2)cc1 | ? | 13.1µM* | 12.8% | 37.2% | -5.3% | -15.5%
Cc1ccc(NC(=O)Nc2ccc(F)c(Cl)c2)cc1 | ? | -6.1% | -72.5% | 2.4% | -18.1%[2.29 µM] | -5.6%
Cc1cc(NC(=O)n2ncc3c(C)cccc32)ccc1Br | · | · | · | · | · | 22.5%
Cc1ccc(-c2noc(CCC(=O)NCCCN3CCN(c4cccc(Cl)c4)CC3)n2)cc1 | 11.2µM* | 40.7% | 9.28µM* | -8.4% | 149.9% | -5.9%
CCOC(=O)c1c(C)[n+](-c2ccc(C)cc2)c(CC)c2cc(OC)c(OC)cc12 | ? | 0.738µM* | 0.828µM* | 0.0% | 13.0% | -1.5%
Clc1cccc(CNc2nc(-c3cccnc3)nc3ccccc23)c1 | ? | ? | ? | -13.0% | -13.2% | -11.1%
C=CC(=O)N1C/C(=C/c2ccccc2)C(=O)/C(=C\c2ccccc2)C1 | 6.31µM* | · | · | -24.2% | · | ·
S=C(NCc1ccncc1)Nc1cc(Cl)cc(Cl)c1 | 17.5% | 35.2% | 13.1µM* | 4.1% | -54.5% | 3.0%
Cc1ccc(Nc2nc3ccccc3c3nncn23)cc1C | · | · | · | · | · | -4.1%
COCCn1c(C)cc(C(=O)CSc2nc(C)nc3sc4c(c23)CCC4)c1C | 10µM* | · | · | 0.5% | · | ·
Cc1ccc(-n2ncc3c(=O)n(Cc4ccccc4C)cnc32)cc1C | · | · | · | · | · | 2.8%
COc1ccc(Nc2nnc(SCC(=O)N3CC(=O)Nc4ccccc43)s2)cc1 | 9.6% | 2.33µM* | ? | -9.8% | -51.5% | 5.3%
Cc1cc(NCCCn2ccnc2)n2nc(C)c(-c3ccccc3)c2n1 | ? | 11.7µM* | · | 10.8% | 47.8% | -7.3%
CC1CCCC=CC2CC(OC(=O)CN(C)C)CC2C(O)C=CC(=O)O1 (configuration not stated) | 0.562µM* | · | · | -3.7% | · | ·
CCCC(=O)NC(c1ccccc1)c1ccc2cccnc2c1O (configuration not stated) | 2.82µM* | ? | 2.33µM* | -76.5% | -12.6% | -3.0%
NC(=O)c1c(NC(=O)CN2CCN(S(=O)(=O)c3ccccc3)CC2)sc2c1CCC2 | 10µM* | 6.0% | ? | 84.6% | -43.1% | -6.8%
SMILES | HCV inh | Pf growth 96h | Pf growth 48h | AMA1 RON2 block | AmpC inh no detg | AmpC inh detg
COc1cc(/C=C2/C(=N)N3OC(C)=CC3=NC2=O)ccc1OC(=O)c1ccco1 | 11.3% | 13.1µM* | 29.1% | 49.4% | -38.5% | 6.6%
COc1cccc(NC(=O)N(CCCN2CCOCC2)C(C)c2cc3ccccc3o2)c1 (configuration not stated) | 9.1% | 11.7µM* | · | 17.3% | 121.9% | ?
CCCOc1c(Cl)cc(C(=O)Nc2ccc3c(c2)OCO3)cc1OCC | 12.6µM* | ? | · | ? | -36.8% | 4.2%
Cc1ccc2[nH]c(C(=O)O)c(NC(=O)CN3CCN(c4cccc(C)c4C)CC3)c2c1 | 9.1% | 4.65µM* | 0.0% | -2.3% | -3.2% | ?
CC1(C)Cc2nc(-c3ccccc3)nc(SCC(=O)N3CCOCC3)c2CO1 | 17.3% | ? | -8.5% | -3.0% | 0.2% | ?
Cc1ccc(NC(=O)CSc2nnc(COc3ccc(Cl)cc3)o2)cc1 | · | · | · | · | · | -0.8%
Cc1ccccc1NC(=O)c1cc2c(-c3ccccc3)nn(-c3ccccc3)c2s1 | · | · | · | · | · | 23.6%
COc1ccc(-c2nc(CN3CCC(C(=O)NCCCN4CCN(c5ccccc5F)CC4)CC3)c(C)o2)cc1OC | · | · | · | · | · | 17.4%
COc1ccc(N(C(=O)c2ccco2)C(C(=O)NC2CCCC2)c2ccc(N(C)C)cc2)cc1OC (configuration not stated) | 14.5% | 101.1% | 13.1µM* | -3.4% | 78.6% | ?
O=C(Nc1cc(Cl)ccc1N1CCCC1)C1=NN(c2ccccc2)C(=O)CC1 | -29.7% | 9.28µM* | -10.2% | -14.8% | 1.9% | ?
O=C(CC1C(=O)N(Cc2ccccc2)C(=S)N1CCN1CCOCC1)Nc1ccc(F)cc1 (configuration not stated) | 2.8% | -8.3% | 1.85µM* | -9.6% | 160.0% | -8.2%
COC(=O)c1cccc(NC(=O)/C(=C\c2ccccc2)NC(=O)c2ccccc2Cl)c1 | -18.7% | ? | -8.1% | 3.1% | -29.5% | -2.0%
COc1ccc(C)cc1N(C(=O)c1snc(C(N)=O)c1N)C(C(=O)NC1CCCC1)c1ccc(F)cc1 (configuration not stated) | ? | 21.3% | 9.28µM* | 2.4% | 50.2% | 4.2%
Cc1ccccc1C(=O)N1CCC(C(=O)N(C)CCOc2ccccc2)CC1 | · | -10.4% | ? | 15.8% | 70.9% | 5.1%
Cc1ccc(S(=O)(=O)NCc2ccncc2)cc1C | 2.24µM* | ? | -3.6% | -0.3% | -6.6% | 5.5%
CC(=O)Nc1ccc(C(=O)N/N=C/c2ccc(F)cc2)cc1 | 7.9% | ? | 58.4% | 12.6% | -16.5% | 4.5%
CC[C@H](C)C1OC(=O)[C@@H](C)[C@@H](CC)NC(=O)[C@H](C)N(C)C(=O)C(C)(C)C(=O)C(C)NC(=O)[C@H](Cc2ccc(OC)cc2)N(C)C(=O)[C@H](C(C)C)N(C)C(=O)CNC(=O)[C@H](CC(C)C)N(C)C(=O)CNC1=O (some centres not stated) | · | · | · | 0.0% | · | ·
